From PubChem BioAssay (EPA / NIEHS)
The source made the active and inactive calls. The calls were made as follows: active = hit-call score of the fitted dose curve at least 0.9, where 1 is the maximum; inactive = score below 0.9.

What was measured:
Conditions in all cases: mRNA level, 48 h; actives raise or lower the signal
[1] = read-out: Bcl-2 (BAX) gene, BAX (gene 581); assay: LTEA_HepaRG_BAX: Life Technologies and Expression Analysis (LTEA) Assay for Bcl-2 (BAX) gene using HepaRG (AID 2283470)
Outline: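 Cells were thawed, plated for 48 h, moved to serum-free induction medium and dosed for 48 h (highest concentration 100 uM, half-log steps, 0.5% DMSO). Total RNA was then analysed for BAX expression by qRT-PCR.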

[2] = read-out: adenosine kinase (ADK) gene, ADK (gene 132); assay: LTEA_HepaRG_ADK: Life Technologies and Expression Analysis (LTEA) Assay for adenosine kinase (ADK) gene using HepaRG (AID 2283471)
Outline: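 Following 48 h exposure of HepaRG cells in 0.5% DMSO (top concentration 100 uM, duplicate wells), ADK mRNA induction or suppression was measured by qRT-PCR, normalised to ACTB/GAPDH/POLR2A, and fitted bidirectionally relative to vehicle.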

[3] = read-out: Alpha-fetoprotein (AFP) gene, AFP (gene 174); assay: LTEA_HepaRG_AFP: Life Technologies and Expression Analysis (LTEA) Assay for Alpha-fetoprotein (AFP) gene using HepaRG (AID 2283472)
Outline: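 Chemicals were tested on differentiated HepaRG cells for 48 hours at eight concentrations up to 100 uM, with 0.5% DMSO as vehicle. AFP expression was then quantified by qRT-PCR and analyzed for gain or loss relative to DMSO.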

BCL2L11 (gene 10018) = assay: LTEA_HepaRG_BCL2L11: Life Technologies and Expression Analysis (LTEA) Assay for Bcl-2 (BCL2L11) gene using HepaRG (AID 2283473)
Outline: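 Differentiated human HepaRG cells in serum-free induction medium were exposed in duplicate for 48 h to eight concentrations (top 100 uM, half-log steps, 0.5% DMSO). BCL2L11 mRNA was quantified by TaqMan qRT-PCR, normalized to ACTB/GAPDH/POLR2A, bidirectional fit versus DMSO.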

[4] = read-out: Apolipoprotein A-V (APOA5) gene, APOA5 (gene 116519); assay: LTEA_HepaRG_APOA5: Life Technologies and Expression Analysis (LTEA) Assay for Apolipoprotein A-V (APOA5) gene using HepaRG (AID 2283474)
Outline: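 Differentiated human HepaRG cells were exposed in duplicate for 48 h to eight half-log concentrations from 100 uM in 0.5% DMSO. APOA5 mRNA was quantified by TaqMan qRT-PCR, normalized to ACTB, GAPDH and POLR2A, and fitted bidirectionally against DMSO.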

[5] = read-out: Apoptosis regulator Bcl-2 (Homo sapiens) (UniProt P10415); assay: LTEA_HepaRG_BCL2: Life Technologies and Expression Analysis (LTEA) Assay for Bcl-2 gene using HepaRG (AID 2283475)
Outline: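 Plated human HepaRG cells are exposed to test chemicals for 48 h across eight concentrations from 100 uM downward in half-log steps (0.5% DMSO). BCL2 expression is then measured by qRT-PCR with housekeeping normalisation and fitted bidirectionally against vehicle.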

[6] = read-out: Bcl-2 (BID) gene, BID (gene 637); assay: LTEA_HepaRG_BID: Life Technologies and Expression Analysis (LTEA) Assay for Bcl-2 (BID) gene using HepaRG (AID 2283476)
Outline: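 Cells are plated, cultured 48 h, switched to serum-free induction medium, then dosed 48 h (100 uM top, half-log steps, 0.5% DMSO). RNA is isolated and BID expression read by qRT-PCR.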

Caspase-3 (Homo sapiens) = Caspase-3 (Homo sapiens) (UniProt P42574); assay: LTEA_HepaRG_CASP3: Life Technologies and Expression Analysis (LTEA) Assay for cysteine-aspartic acid protease (CASP3) using HepaRG (AID 2283477)
Caspase-3 (Homo sapiens), sequence (P42574 whole entry, looked up): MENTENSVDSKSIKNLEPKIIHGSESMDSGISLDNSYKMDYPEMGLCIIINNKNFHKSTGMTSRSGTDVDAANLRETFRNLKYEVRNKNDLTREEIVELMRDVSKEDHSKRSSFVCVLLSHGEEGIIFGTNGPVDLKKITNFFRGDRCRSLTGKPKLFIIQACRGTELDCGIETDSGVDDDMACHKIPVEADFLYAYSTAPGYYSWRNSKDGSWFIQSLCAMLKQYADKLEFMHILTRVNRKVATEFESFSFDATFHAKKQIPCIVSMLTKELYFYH
Outline: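 Differentiated human HepaRG cells in serum-free induction medium were exposed 48 h to 8-point half-log concentrations from 100 uM (0.5% DMSO vehicle). CASP3 mRNA was measured by qRT-PCR, normalised to ACTB, GAPDH and POLR2A, with bidirectional fitting against DMSO.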

[7] = read-out: Cytochrome P450 (CYP24A1), CYP24A1 (gene 1591); assay: LTEA_HepaRG_CYP24A1: Life Technologies and Expression Analysis (LTEA) Assay for Cytochrome P450 (CYP24A1) using HepaRG (AID 2283478)
Outline: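 Differentiated HepaRG cells, pre-cultured 48 h, were exposed in duplicate for 48 h in serum-free induction medium to 8 half-log concentrations (top 100 uM, 0.5% DMSO). CYP24A1 mRNA was quantified by TaqMan qRT-PCR, normalized to ACTB/GAPDH/POLR2A, fitted bidirectionally versus DMSO.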

[8] = read-out: Cytochrome P450 (CYP1A2), CYP1A2 (gene 1544); assay: LTEA_HepaRG_CYP1A2: Life Technologies and Expression Analysis (LTEA) Assay for Cytochrome P450 (CYP1A2) using HepaRG (AID 2283479)
Outline: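 Differentiated human HepaRG cells in serum-free induction medium were exposed in duplicate for 48 h to 8-point half-log concentrations up to 100 uM in 0.5% DMSO. CYP1A2 mRNA measured by qRT-PCR, normalized to ACTB, GAPDH, POLR2A; bidirectional fit vs DMSO.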

[9] = read-out: cysteine-aspartic acid protease (CASP8), CASP8 (gene 841); assay: LTEA_HepaRG_CASP8: Life Technologies and Expression Analysis (LTEA) Assay for cysteine-aspartic acid protease (CASP8) using HepaRG (AID 2283480)
Outline: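 Concentration-response in duplicate up to 100 uM (half-log steps, 0.5% DMSO) on differentiated HepaRG cultures for 48 h. Expression change of CASP8 mRNA is determined by TaqMan qRT-PCR with housekeeping-gene normalization.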

[10] = read-out: Cytochrome P450 (CYP2B6), CYP2B6 (gene 1555); assay: LTEA_HepaRG_CYP2B6: Life Technologies and Expression Analysis (LTEA) Assay for Cytochrome P450 (CYP2B6) using HepaRG (AID 2283481)
Outline: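 Differentiated HepaRG cells, serum-free induction medium, exposed 48 h in duplicate to 8-point half-log concentrations from 100 uM in 0.5% DMSO. CYP2B6 mRNA by qRT-PCR, normalized to ACTB, GAPDH, POLR2A; bidirectional fit versus DMSO.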

[11] = read-out: Cytochrome P450 2C19 (Homo sapiens) (UniProt P33261); assay: LTEA_HepaRG_CYP2C19: Life Technologies and Expression Analysis (LTEA) Assay for CYP2C19 using HepaRG (AID 2283482)
Outline: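 Differentiated human HepaRG cells were exposed for 48 h in serum-free induction medium to 8 concentrations (top 100 uM, half-log steps, 0.5% DMSO). CYP2C19 mRNA was measured by qRT-PCR, normalized to ACTB/GAPDH/POLR2A, and fitted bidirectionally against DMSO.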

CYP2C8 (gene 1558) = assay: LTEA_HepaRG_CYP2C8: Life Technologies and Expression Analysis (LTEA) Assay for CYP2C8 using HepaRG (AID 2283483)
Outline: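 This is a transcriptional endpoint in HepaRG cultures: 48 h exposure, highest concentration 100 uM. CYP2C8 mRNA is quantified by TaqMan qRT-PCR.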

CYP2C9 (gene 1559) = assay: LTEA_HepaRG_CYP2C9: Life Technologies and Expression Analysis (LTEA) Assay for CYP2C9 using HepaRG (AID 2283484)
Outline: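 Eight-point concentration-response (highest 100 uM, half-log dilutions) in HepaRG cells for 48 h; CYP2C9 expression by qRT-PCR normalized to ACTB, GAPDH, POLR2A. Bidirectional fit, DMSO baseline.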

CYP2E1 (gene 1571) = assay: LTEA_HepaRG_CYP2E1: Life Technologies and Expression Analysis (LTEA) Assay for CYP2E1 using HepaRG (AID 2283485)
Outline: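 Readout is qRT-PCR of CYP2E1 mRNA, normalized to three housekeeping genes and fitted bidirectionally against 0.5% DMSO. HepaRG cells were dosed 48 h at eight concentrations, highest 100 uM with half-log dilutions.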

CYP4A11 (gene 1579) = assay: LTEA_HepaRG_CYP4A11: Life Technologies and Expression Analysis (LTEA) Assay for CYP4A11 using HepaRG (AID 2283486)
Outline: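 Differentiated HepaRG cells, serum-free induction medium, exposed 48 h in duplicate to 8-point half-log series from 100 uM in 0.5% DMSO. CYP4A11 mRNA measured by qRT-PCR, normalized to ACTB, GAPDH, POLR2A; bidirectional fit versus DMSO.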

[12] = read-out: Cytochrome P450 3A4 (Homo sapiens) (UniProt P08684); assay: LTEA_HepaRG_CYP3A4: Life Technologies and Expression Analysis (LTEA) Assay for CYP3A4 using HepaRG (AID 2283487)
Outline: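 In a human hepatic line (HepaRG), duplicate wells were treated 48 h with up to 100 uM chemical in half-log dilutions. Endpoint: CYP3A4 mRNA induction or loss relative to 0.5% DMSO vehicle, by qRT-PCR.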

[13] = read-out: DNA damage-inducible transcript 3 (DDIT3), DDIT3 (gene 1649); assay: LTEA_HepaRG_DDIT3: Life Technologies and Expression Analysis (LTEA) Assay for DNA damage-inducible transcript 3 (DDIT3) using HepaRG (AID 2283488)
Outline: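 Cells are human HepaRG liver cells treated for 48 h with eight half-log concentrations up to 100 uM in 0.5% DMSO. Transcript levels come from qRT-PCR normalized to three housekeeping genes, with activity fitted in both directions relative to vehicle.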

[14] = read-out: Pro-epidermal growth factor (Homo sapiens) (UniProt P01133); assay: LTEA_HepaRG_EGF: Life Technologies and Expression Analysis (LTEA) Assay for Epidermal growth factor (EGF) using HepaRG (AID 2283489)
Outline: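 Differentiated human HepaRG cells, plated 48 h then switched to serum-free induction medium, were exposed for 48 h to test chemicals (8-point half-log series, top 100 uM, 0.5% DMSO). EGF mRNA was quantified by qRT-PCR, normalized to ACTB, GAPDH, POLR2A.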

Measured: AC50

Cytochrome P450 2C19 (Homo sapiens), sequence (P33261 whole entry, looked up): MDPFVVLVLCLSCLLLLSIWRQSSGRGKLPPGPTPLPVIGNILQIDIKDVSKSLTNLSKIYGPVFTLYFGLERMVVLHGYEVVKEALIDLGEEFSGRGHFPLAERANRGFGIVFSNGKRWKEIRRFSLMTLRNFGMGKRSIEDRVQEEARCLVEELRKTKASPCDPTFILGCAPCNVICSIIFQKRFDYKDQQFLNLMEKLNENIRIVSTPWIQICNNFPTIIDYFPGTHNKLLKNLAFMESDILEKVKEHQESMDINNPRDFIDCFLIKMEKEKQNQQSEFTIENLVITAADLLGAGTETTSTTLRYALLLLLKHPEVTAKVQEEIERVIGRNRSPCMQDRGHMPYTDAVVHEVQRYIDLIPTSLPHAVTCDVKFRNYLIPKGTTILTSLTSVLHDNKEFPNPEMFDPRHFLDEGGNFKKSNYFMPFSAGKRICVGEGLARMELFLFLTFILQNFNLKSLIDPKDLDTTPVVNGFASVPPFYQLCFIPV
Apoptosis regulator Bcl-2 (Homo sapiens), sequence (P10415 whole entry, looked up): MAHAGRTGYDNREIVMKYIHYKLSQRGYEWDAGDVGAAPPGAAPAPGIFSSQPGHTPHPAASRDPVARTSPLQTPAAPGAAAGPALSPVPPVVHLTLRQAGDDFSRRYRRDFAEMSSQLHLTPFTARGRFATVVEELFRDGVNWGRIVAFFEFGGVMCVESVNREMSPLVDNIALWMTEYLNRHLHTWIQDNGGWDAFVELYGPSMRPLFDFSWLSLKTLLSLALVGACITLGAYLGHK
Cytochrome P450 3A4 (Homo sapiens), sequence (P08684 whole entry, looked up): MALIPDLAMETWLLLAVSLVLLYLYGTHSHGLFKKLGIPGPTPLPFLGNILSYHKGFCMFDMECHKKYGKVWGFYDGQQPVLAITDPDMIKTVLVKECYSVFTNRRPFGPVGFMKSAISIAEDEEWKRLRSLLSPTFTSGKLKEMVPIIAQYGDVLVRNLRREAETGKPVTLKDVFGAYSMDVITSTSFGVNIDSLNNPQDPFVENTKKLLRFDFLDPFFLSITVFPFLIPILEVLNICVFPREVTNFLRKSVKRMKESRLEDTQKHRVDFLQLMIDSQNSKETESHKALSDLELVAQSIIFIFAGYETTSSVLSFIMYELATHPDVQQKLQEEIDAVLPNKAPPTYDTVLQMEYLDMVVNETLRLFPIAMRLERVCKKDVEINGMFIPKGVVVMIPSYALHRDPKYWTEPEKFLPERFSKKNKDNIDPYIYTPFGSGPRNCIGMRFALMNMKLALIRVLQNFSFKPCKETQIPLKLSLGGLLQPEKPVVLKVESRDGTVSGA

COc1cc(OC)nc(NC(=O)NS(=O)(=O)c2ncccc2OCC(F)(F)F)n1
active: [10] 23.8 µM | [11] 16.3 µM | CYP2C9 (gene 1559) 6.59 µM | [12] 13.3 µM
inactive: [1] | [2] | [3] | BCL2L11 (gene 10018) | [4] | [5] | [6] | Caspase-3 (Homo sapiens) | [7] | [8] | [9] | CYP2C8 (gene 1558) | CYP2E1 (gene 1571) | CYP4A11 (gene 1579) | [13] | [14]

COCC(=O)N(c1c(C)cccc1C)C(C)C(=O)OC (centres undefined)
active: [10] 1.23 µM | [11] 3.91 µM | CYP2E1 (gene 1571) 50 µM
inactive: [1] | [2] | [3] | BCL2L11 (gene 10018) | [4] | [5] | [6] | Caspase-3 (Homo sapiens) | [7] | [8] | [9] | CYP2C8 (gene 1558) | CYP2C9 (gene 1559) | CYP4A11 (gene 1579) | [13] | [14]

CS(=O)(=O)c1cc(C(F)(F)F)ccc1C(=O)c1cnoc1C1CC1
inactive: [1] | [2] | [3] | BCL2L11 (gene 10018) | [4] | [6] | Caspase-3 (Homo sapiens) | [7] | [8] | [9] | [10] | [11] | CYP2C8 (gene 1558) | CYP2C9 (gene 1559) | CYP4A11 (gene 1579) | [13] | [14]
active: CYP2E1 (gene 1571) 9.92 µM | [12] 35 µM

C=CCOC(=O)C(C)(C)OC(=O)c1cc(-n2c(=O)cc(C(F)(F)F)n(C)c2=O)ccc1Cl
active: [10] 6.65 µM | [12] 16.6 µM
inactive: [1] | [2] | [3] | BCL2L11 (gene 10018) | [4] | [6] | Caspase-3 (Homo sapiens) | [7] | [8] | [9] | [11] | CYP2C9 (gene 1559) | CYP2E1 (gene 1571) | CYP4A11 (gene 1579) | [13] | [14]

CCCCC(C#N)(Cn1cncn1)c1ccc(Cl)cc1 (centres undefined)
inactive: [1] | [2] | BCL2L11 (gene 10018) | [5] | [6] | Caspase-3 (Homo sapiens) | [7] | [9] | CYP2C9 (gene 1559) | [14]
active: [3] 67 µM | [8] 19.3 µM | [10] 3.06 µM | [11] 5.75 µM | CYP2C8 (gene 1558) 12.1 µM | CYP2E1 (gene 1571) 50 µM | CYP4A11 (gene 1579) 41.5 µM | [12] 4.85 µM | [13] 67.8 µM

Nc1c(Cl)c(Cl)nc(C(=O)O)c1Cl
inactive: [1] | [2] | [3] | BCL2L11 (gene 10018) | [4] | [5] | [6] | Caspase-3 (Homo sapiens) | [7] | [9] | [10] | [11] | CYP2C9 (gene 1559) | CYP2E1 (gene 1571) | CYP4A11 (gene 1579) | [12] | [13] | [14]
active: [8] 50 µM
